According to ChEMBL document CHEMBL3988442, “University of Dundee, Small-Polar-MMV Screening Library” (2021):
For some assays here: Measured potencies and affinities stand elsewhere.

Tests used:
Design in all cases: scale not given: direction of the effect not stated beside the values
[1] = molecular target: Protein translocase subunit SecA (Escherichia coli (strain K12)) (UniProt P10408); assay: Assay to Identify E. coli SecA ATPase Inhibitors; format: functional; details: 30 µM
[2] = molecular target: T1, Ubiquitin-activating enzyme e1, putative (Leishmania donovani (strain BPK282A1)) (UniProt E9BSI1); assay: Leishmania donovani Ubiquitin Activating Enzyme (LdE1); format: functional; details: 30 µM
T1 sequence (whole entry): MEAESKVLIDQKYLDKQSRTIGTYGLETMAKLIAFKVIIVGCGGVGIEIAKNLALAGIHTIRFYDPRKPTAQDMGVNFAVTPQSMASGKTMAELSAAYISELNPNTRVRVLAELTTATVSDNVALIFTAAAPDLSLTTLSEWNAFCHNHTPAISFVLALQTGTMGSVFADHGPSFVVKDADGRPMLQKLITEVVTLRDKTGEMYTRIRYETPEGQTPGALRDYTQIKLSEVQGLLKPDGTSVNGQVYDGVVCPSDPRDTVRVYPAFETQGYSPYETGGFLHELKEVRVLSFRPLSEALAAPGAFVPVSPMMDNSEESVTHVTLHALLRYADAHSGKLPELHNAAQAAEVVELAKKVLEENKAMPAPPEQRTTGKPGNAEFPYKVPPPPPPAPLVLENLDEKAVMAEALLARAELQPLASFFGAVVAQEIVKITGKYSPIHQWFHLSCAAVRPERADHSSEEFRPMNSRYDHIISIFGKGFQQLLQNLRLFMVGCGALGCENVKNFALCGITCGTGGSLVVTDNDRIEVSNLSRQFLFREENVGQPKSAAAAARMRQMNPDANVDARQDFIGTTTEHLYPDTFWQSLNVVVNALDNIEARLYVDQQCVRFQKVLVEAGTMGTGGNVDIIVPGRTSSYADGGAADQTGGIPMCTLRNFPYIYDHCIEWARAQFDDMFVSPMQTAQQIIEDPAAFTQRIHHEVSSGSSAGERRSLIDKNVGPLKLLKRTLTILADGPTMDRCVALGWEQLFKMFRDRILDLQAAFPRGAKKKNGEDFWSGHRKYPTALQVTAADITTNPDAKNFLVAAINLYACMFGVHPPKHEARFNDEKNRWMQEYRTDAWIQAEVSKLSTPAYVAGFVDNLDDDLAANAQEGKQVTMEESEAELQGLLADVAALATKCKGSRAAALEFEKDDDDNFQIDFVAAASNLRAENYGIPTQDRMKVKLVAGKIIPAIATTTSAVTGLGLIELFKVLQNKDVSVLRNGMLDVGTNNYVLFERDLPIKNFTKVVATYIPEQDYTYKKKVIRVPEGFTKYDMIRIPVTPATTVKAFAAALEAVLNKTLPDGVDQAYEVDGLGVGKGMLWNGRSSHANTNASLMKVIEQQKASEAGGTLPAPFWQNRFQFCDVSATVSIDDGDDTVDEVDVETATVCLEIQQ

[3] = molecular target: AMP-activated protein kinase, AMPK (Homo sapiens) (UniProt P54646+O43741+P54619+Q9UGJ0+Q9Y478+Q13131+Q9UGI9); assay: AMP-dependent Kinase enzyme assay. An in vitro enzyme assay that detects ADP turnover that is directly proportional to AMPK activity. This uses naive AMPK that is activated during the assay with MK-8722; format: functional; details: 30 µM
[4] = molecular target: Sialic acid-binding Ig-like lectin 9 (Homo sapiens) (UniProt Q9Y336); assay: Hs-Siglec9 ALPHAscreen SOP 20170721; details: 10 µM
Chain of Sialic acid-binding Ig-like lectin 9 (Homo sapiens) (Q9Y336 whole entry): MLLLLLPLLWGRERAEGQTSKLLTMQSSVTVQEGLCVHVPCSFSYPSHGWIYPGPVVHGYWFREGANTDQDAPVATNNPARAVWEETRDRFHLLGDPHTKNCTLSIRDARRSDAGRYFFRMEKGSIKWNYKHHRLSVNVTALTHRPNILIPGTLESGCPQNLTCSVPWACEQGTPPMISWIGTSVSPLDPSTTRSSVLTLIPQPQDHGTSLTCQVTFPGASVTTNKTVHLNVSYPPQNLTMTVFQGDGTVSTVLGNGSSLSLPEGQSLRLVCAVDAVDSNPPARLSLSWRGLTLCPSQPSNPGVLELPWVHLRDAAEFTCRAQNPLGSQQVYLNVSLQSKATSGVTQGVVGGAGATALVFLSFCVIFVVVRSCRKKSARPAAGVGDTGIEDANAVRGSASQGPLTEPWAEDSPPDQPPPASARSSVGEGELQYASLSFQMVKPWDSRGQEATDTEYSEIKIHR

Trypanosoma cruzi = assay: Trypanosoma cruzi phosphomannomutase and mannose-1-phosphate guanylyltransferase assay; format: functional; details: 10 µM
[5] = molecular target: T2, Arginase-2, mitochondrial (Homo sapiens) (UniProt P78540); assay: in vitro enzyme assay to detect the production of urea directly proportional to the activity of Arginase II; format: functional; details: 33.3 µM; also: in the data most compounds retested in dose-response had high values
T2 sequence (whole entry): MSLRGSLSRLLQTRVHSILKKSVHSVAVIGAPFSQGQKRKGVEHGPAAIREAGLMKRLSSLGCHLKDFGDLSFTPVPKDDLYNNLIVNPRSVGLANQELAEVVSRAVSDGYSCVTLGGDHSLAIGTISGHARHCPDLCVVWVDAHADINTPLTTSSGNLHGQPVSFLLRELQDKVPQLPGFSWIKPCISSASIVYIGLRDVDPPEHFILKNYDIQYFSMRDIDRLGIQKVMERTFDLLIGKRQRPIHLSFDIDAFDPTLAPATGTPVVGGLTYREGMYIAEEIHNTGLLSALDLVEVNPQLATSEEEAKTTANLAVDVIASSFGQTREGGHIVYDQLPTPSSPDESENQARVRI

[6] = molecular target: T3, Proteasome subunit beta (Trypanosoma cruzi) (UniProt O96673); assay: Trypanosoma cruzi proteasome chymotrypsin-like activity (TcProtChymo) assay.; also: in the data most compounds retested in dose-response had high values; format: functional; details: 9.37 µM
T3 sequence (whole entry): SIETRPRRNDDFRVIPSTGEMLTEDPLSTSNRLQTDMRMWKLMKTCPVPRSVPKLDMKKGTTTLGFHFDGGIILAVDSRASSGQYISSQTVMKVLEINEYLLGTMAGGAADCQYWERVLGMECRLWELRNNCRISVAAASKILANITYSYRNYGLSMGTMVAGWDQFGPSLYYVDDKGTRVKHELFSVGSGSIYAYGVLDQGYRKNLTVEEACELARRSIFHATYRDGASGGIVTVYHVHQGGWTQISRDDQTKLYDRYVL

Homo sapiens = species: Homo sapiens; assay: To identify inhibition of the IFN signalling (Jak-Stat) pathway via expression of an eGFP reporter gene under the control of an IFN-stimulated response element (ISRE) containing MxA promoter.; format: functional; details: 30 µM
[7] = molecular target: T4, Tyrosyl-tRNA synthetase, putative (Trypanosoma cruzi (strain CL Brener)) (UniProt Q4DSP6); assay: Trypanosoma cruzi tyrosyl tRNA synthetase (TcYRS) _High Tyrosine SOP; format: functional; details: 30 µM; also: in the data most compounds retested in dose-response had high values
T4 sequence (whole entry): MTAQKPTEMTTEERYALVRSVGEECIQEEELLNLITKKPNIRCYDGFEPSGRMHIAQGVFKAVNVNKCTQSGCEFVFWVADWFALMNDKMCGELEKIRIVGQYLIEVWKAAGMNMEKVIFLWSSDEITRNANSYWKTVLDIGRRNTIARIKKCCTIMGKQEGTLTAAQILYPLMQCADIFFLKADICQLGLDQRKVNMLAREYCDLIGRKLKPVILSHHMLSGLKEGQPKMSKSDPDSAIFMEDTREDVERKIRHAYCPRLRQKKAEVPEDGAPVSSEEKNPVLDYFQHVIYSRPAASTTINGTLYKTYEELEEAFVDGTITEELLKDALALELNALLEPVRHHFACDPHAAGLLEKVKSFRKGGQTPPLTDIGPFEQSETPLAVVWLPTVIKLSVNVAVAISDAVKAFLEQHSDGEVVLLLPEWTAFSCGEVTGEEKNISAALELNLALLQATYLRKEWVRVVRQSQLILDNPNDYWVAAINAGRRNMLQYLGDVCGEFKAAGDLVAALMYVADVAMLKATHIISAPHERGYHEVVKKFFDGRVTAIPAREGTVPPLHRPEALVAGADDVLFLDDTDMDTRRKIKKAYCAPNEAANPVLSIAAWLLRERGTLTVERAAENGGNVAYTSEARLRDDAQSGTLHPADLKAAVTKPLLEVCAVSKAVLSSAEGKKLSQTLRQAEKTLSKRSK

[8] = molecular target: T4, Tyrosyl-tRNA synthetase, putative (Trypanosoma cruzi (strain CL Brener)); assay: Trypanosoma cruzi tyrosyl tRNA synthetase (TcYRS) SOP; format: functional; details: 30 µM
[9] = molecular target: Chromo domain-containing protein 1 (Saccharomyces cerevisiae (strain ATCC 204508 / S288c) (Baker's yeast)) (UniProt P32657); assay: ScCHD-1 Enzyme Inhibition Assay; format: functional; details: 30 µM; also: in the data most compounds retested in dose-response had high values
Chain of Chromo domain-containing protein 1 (Saccharomyces cerevisiae (strain ATCC 204508 / S288c) (Baker's yeast)) (P32657 whole entry, the tested form may be a part): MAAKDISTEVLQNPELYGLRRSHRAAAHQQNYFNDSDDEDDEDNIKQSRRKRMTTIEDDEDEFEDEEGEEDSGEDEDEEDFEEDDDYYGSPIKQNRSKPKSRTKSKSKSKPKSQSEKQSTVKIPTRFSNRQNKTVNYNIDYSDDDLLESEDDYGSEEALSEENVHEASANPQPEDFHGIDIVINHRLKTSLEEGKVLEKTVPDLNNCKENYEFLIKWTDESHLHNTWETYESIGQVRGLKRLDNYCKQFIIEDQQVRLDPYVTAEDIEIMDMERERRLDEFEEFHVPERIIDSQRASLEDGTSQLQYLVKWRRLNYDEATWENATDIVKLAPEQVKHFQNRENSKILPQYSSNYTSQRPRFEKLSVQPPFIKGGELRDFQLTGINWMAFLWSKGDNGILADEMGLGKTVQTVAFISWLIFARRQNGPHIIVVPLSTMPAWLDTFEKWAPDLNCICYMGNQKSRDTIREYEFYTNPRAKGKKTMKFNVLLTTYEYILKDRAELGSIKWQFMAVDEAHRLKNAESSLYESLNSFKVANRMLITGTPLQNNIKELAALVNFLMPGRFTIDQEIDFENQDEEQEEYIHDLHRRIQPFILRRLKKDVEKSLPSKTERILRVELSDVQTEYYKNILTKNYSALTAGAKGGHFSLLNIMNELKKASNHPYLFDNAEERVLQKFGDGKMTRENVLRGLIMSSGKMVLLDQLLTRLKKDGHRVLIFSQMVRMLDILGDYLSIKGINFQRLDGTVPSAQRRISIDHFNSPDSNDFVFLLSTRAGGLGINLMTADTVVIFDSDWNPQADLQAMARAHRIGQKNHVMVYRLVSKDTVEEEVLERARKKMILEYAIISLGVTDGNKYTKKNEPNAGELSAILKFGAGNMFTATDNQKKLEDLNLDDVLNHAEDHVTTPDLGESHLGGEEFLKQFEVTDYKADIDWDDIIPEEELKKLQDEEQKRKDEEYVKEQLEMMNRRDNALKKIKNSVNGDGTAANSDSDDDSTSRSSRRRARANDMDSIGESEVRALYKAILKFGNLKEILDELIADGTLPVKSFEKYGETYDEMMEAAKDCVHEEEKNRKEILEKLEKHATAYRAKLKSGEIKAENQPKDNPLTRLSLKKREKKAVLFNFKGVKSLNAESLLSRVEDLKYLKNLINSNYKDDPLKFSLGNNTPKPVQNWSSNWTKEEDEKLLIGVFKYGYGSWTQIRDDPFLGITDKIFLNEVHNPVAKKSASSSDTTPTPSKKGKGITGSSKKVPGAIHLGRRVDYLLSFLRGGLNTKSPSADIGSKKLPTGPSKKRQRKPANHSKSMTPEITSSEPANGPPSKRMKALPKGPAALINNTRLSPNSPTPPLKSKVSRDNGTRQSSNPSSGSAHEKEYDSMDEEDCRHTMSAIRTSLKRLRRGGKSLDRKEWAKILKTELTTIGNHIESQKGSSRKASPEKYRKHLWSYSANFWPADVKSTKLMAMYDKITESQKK

Chain of Protein translocase subunit SecA (Escherichia coli (strain K12)) (P10408 whole entry): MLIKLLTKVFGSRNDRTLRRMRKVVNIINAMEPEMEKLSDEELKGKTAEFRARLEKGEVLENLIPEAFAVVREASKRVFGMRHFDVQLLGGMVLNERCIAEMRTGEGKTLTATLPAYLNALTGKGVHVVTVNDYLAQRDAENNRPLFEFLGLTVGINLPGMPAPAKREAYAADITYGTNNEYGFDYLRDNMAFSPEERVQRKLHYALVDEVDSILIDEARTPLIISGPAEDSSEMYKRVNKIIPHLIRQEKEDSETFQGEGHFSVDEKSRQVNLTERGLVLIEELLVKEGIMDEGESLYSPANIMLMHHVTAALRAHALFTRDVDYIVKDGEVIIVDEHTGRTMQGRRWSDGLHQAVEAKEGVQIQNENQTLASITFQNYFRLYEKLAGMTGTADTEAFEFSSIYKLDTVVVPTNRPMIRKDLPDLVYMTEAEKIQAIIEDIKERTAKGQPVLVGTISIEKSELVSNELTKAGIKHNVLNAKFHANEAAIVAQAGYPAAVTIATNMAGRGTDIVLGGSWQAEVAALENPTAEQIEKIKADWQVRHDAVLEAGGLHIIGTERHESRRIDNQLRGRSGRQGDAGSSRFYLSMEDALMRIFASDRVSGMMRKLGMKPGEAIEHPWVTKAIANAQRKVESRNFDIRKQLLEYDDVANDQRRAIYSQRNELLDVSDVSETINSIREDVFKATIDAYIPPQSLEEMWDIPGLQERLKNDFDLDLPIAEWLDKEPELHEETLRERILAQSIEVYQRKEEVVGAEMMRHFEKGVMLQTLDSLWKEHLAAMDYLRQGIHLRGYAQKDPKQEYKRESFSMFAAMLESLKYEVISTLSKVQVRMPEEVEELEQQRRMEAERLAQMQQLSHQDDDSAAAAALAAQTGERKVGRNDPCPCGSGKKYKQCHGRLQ

Row | Compound | Percent Effect [1] [%] | Percent Effect [2] [%] | Percent Effect [3] [%] | Percent Effect [4] [%] | Percent Effect (Trypanosoma cruzi) [%] | Percent Effect [5] [%] | Percent Effect [6] [%] | Percent Effect (Homo sapiens) [%] | Percent Effect [7] [%] | Percent Effect [8] [%] | Percent Effect [9] [%]
1 | Cc1nc(N2CCOCC2)nc2c1CN(C(=O)Cc1ccccn1)CC2 | 1.23 | 0 | 3.27 | 5.25 | 0.688 | 4.14 | 2.66 | -4.9 | 3.23 | -1.24 | 0.916
2 | CCc1nc(C2CCCN2Cc2nc(C3CC3)no2)no1 (configuration not stated) | -0.343 | 2.6 | -1.94 | 16.2 | 2.65 | -12.4 | 9.15 | -6.21 | 0 | 1.24 | -6.42
3 | Cn1cc(C2CCCN2C(=O)CCCOc2ccc(F)cc2F)cn1 (configuration not stated) | -6.14 | 10.1 | 1.86 | 9.73 | -0.283 | 1.9 | -3.36 | -0.895 | 4.43 | 3.8 | -1.53
4 | CN1CCN(Cc2cscn2)CC(C(=O)N(C)C)C1 (configuration not stated) | -6.29 | 18.7 | -6.4 | -0.543 | 5.91 | -3.03 | 3.44 | 5.65 | 8.51 | 14.1 | -4.45
5 | CC(NC(=O)CSCC#N)c1cccc(NC(=O)c2ccccc2)c1 (configuration not stated) | -6.35 | 15.8 | -4.8 | 13.9 | 4.76 | 1.08 | 8.38 | 12.6 | 5.42 | 23.5 | -7.99
6 | CC(C)n1cc(CN2CCCN(C(=O)c3nccnc3N)CC2)cn1 | -3.12 | 13.5 | -6.54 | -11.2 | -0.586 | 5.83 | 17 | 21.2 | 8.91 | 11 | 5
7 | CC(COc1ccc(F)cc1F)NC(=O)NCCN1CCOCC1 (configuration not stated) | -3.66 | 10.5 | 7.15 | -1.15 | 4.77 | -5.92 | 16 | -26.7 | 1.06 | 13 | -2.74
8 | CNc1cc(C)nc(C2CN(Cc3cc[nH]n3)CCO2)c1 (configuration not stated) | -2.72 | 1.35 | 11.4 | -2.27 | -7.51 | -6.26 | -0.156 | -17.5 | 0 | 3.9 | -10.1
9 | COc1ccc2c(c1)CCN(CCC(=O)NC1CCCCC1)CC2 | -1.36 | 2.7 | -5.04 | 1.78 | 5.41 | -1.43 | 15.3 | 14.6 | 6.88 | 12.2 | -1.4
10 | CN1CCN(c2nc(O)c3c(-c4ccccn4)ccnc3n2)CC1 | -4.77 | 0 | 6.93 | 2.2 | -2.24 | -7.1 | 18.1 | -16.4 | 6.38 | 10.4 | -7.72
11 | CCN(CC)Cc1ccc(C(=O)N2CCN(CC(C)O)CC2)cc1 (configuration not stated) | -4.12 | 0 | -3.46 | 8.13 | -0.472 | -2.81 | -4.5 | -2.61 | 4.43 | 1.24 | 0.847
12 | CC(=O)N1CCCC1c1ccc(-c2c(C)noc2C)cn1 (configuration not stated) | 0.953 | -4.05 | 8.36 | 2.83 | -3.56 | 6.26 | 4.52 | 5.24 | -1.07 | -3.9 | 3.24
13 | COCCn1ccc(NC(=O)Nc2cccnc2)n1 | -2.55 | 0 | 3.19 | 3.76 | 2.82 | -7.1 | 15.6 | 21.2 | 3.19 | 7.79 | -6.3
14 | O=C(NCCCNC(=O)c1cccc(O)c1)NCc1ccccc1F | -2.42 | 15.8 | 0.229 | 0.609 | 2.63 | -5.92 | 14.9 | 1.72 | 3.19 | 15.6 | -3.65
15 | CCn1cc(NC(=O)NCC(C)O)cn1 (configuration not stated) | -0.762 | 17.7 | -8.6 | -3.54 | -0.85 | 4.18 | 5.65 | 1.36 | 8.37 | -24.1 | -7.2
16 | CN(Cc1cn2c(n1)CN(CC1CC1)CC2)Cc1ccco1 | -3.08 | 8 | 16.6 | 0.972 | -3.35 | 0.233 | 1.5 | 8.85 | 7.45 | 8.97 | -4.14
17 | c1cnn(Cc2nnc(C3CCN(C4CCOCC4)CC3)n2C2CC2)c1 | -7.04 | 13.3 | -7 | 24.9 | 3.99 | 5.73 | 16.2 | 12.2 | 7.1 | 16.1 | 103
18 | NS(=O)(=O)Cc1ccc(CNC(=O)NCC2CCOC2)cc1 (configuration not stated) | -1.97 | 7.79 | 5.79 | -1.36 | 1.86 | 3.58 | 5.09 | -5.41 | 2.86 | 18.8 | -8.13
19 | Cc1cc(C(=O)N[C@@H]2CCNC[C@H]2O)ccc1Cl | -1.58 | 5.41 | 1.58 | 10.1 | 6.56 | -1.91 | 11.4 | -9.87 | 6.88 | 4.88 | -2.88
20 | CN1CCN(C(=O)c2cncc(CC3CCCN(C)C3)c2)CC1 (configuration not stated) | -3.41 | 9.46 | 5.47 | 12 | -8.3 | -7.66 | 12 | 15.9 | 1.07 | 1.3 | -9.97
21 | Cc1cccnc1NC(=O)NC(C)Cn1cccn1 (configuration not stated) | -8.41 | 10.4 | 7.9 | 3.8 | -5.62 | 1.78 | 0.845 | 23.3 | 3.88 | 2.44 | -4.43
22 | CCN(Cc1nc(C(C)C)no1)Cc1cccs1 | -3.02 | 7.79 | -1.84 | 6.48 | 5.8 | 1.38 | 12 | 6.22 | 1.07 | -1.24 | -5.13
